The entries come from a sample that favours hits as a whole.
Pf apPOL inh: Pf-apPOL DNA polymerase inhibition | Recombinant Pf-apPOL, molecular beacon fluorescence, 1.5 h | hit rate 0.25% among 210,000 | inhibition, % at 10 µM
mHTT-CaM PPI inh: disrupts binding of mutant huntingtin to calmodulin | P42858 | AID 1671202 | inhibition, % at 15 µM | AlphaScreen His-mHTT/GST-CaM binding, luminescence | hit rate 3.6% among 190,000
Each line names hits and unclear results; the compound was inactive in the other large screens; ! = repeats disagree. Cut-off read from the data, not from the text of the source: active = inhibition above about 50%; inactive = the rest.

C=CCN(c1ccccc1)S(=O)(=O)c1ccc2[nH]cc(C(=O)NCCCC)c(=O)c2c1	none
COc1ccc(N2CCN(C(=O)c3sc4cccc(F)c4c3OC)CC2)cc1	mHTT-CaM PPI inh 64
CC1CCN(S(=O)(=O)N2CCCC(C(=O)NC3CCCC3)C2)CC1 (stereo unspecified)	none
O=C1CCCC(=O)N1c1ccc(NC2CCCc3ccccc32)c([N+](=O)[O-])c1 (stereo unspecified)	mHTT-CaM PPI inh 63
O=C(Nc1cc(Cl)cc(Cl)c1)N1CCCN(Cc2ccccc2)CC1	none (no result: mHTT-CaM PPI inh)
O=C(Sc1n[nH]c(=O)[nH]c1=O)c1cccc(Br)c1	none
COc1cc(C(CC(=O)N2CCN(c3ccccc3)CC2)c2c(OC)cc(OC)c3ccc(=O)oc23)cc(OC)c1OC (stereo unspecified)	mHTT-CaM PPI inh 71.0
COc1ccc2cc(C(=O)NC(C)=O)c(=Nc3ccc(C(F)(F)F)cc3)oc2c1	Pf apPOL inh 66.4
CC1=C(C#N)C(=O)N(CCO)C(=O)/C1=C/c1ccc(-c2ccc3c(c2)COC3=O)o1	mHTT-CaM PPI inh 60
CCOC(=O)C(=CNc1cc(C(C)(C)C)sc1C(C)=O)C(=O)OCC	none (no result: mHTT-CaM PPI inh)
O=[N+]([O-])C(Cl)C(=Nc1ccc(Cl)cc1)n1nnc2ccccc21 (stereo unspecified)	none
Cc1cccc(-n2cc(C3CCN(C(=O)CC(C)(C)C)CC3)cn2)c1	none
Cc1sc(C(=O)N2CCCC2)c2ncnc(NCc3cccc(Cl)c3)c12	none
CC(=O)Nc1ccc(-c2noc(C3CCCN(C(=O)Cc4ccc(C)cc4)C3)n2)cc1 (stereo unspecified)	none
COc1ccc(-c2c3c(=O)n(C)c(=O)n(C)c3cn2-c2ccccc2C)cc1	Pf apPOL inh 54.3
Cc1ccc(NC(=O)Nc2ccc3nnc(C)n3c2)cc1	none
CC(C)N1CCC2(CC1)N=C(c1ccccc1O)CC(c1ccccc1O)N2 (stereo unspecified)	none
COc1nn(C)cc1C(=O)Nc1nnc(-c2ccco2)o1	none
COc1ccc(CNc2ccc(SC)cc2)cc1	none
O=C(NCCc1csc(C2CCN(C(=O)c3ccc(F)cc3F)CC2)n1)C1CC1	none
CN(C)c1ccc(CN2CCCC2c2nc(-c3cccnc3)no2)cc1 (stereo unspecified)	mHTT-CaM PPI inh 56
CS(=O)(=O)NCCNc1ccc([N+](=O)[O-])cc1Cl	none
Cc1c2c(n(Cc3ccc(F)c(F)c3)c1C(=O)NCc1ccncc1)CCCC2	none
COc1cc(OC)c(OC)cc1CNc1ccc([N+](=O)[O-])cc1C	none
COc1cc(CN2CCN(c3cc(C)ccc3C)CC2)cc(OC)c1OC	none
C=CS(=O)(=O)N(Cc1ccccc1)[C@H](CO)CC(C)C	none
CC1(C)CC(=O)C2=C(C1)OC(N)=C(C#N)C2c1ccc(-c2ccccc2)cc1 (stereo unspecified)	none
COc1cc(Cl)c(C)cc1NC(=O)c1ccco1	none
OC(CC#CCN1CCOCC1)(c1ccccc1)C1CCCC1 (stereo unspecified)	none
CN1C(=O)C2(c3ccccc31)N1CC3(C)CN2CC(C)(C1)C3=O (stereo unspecified)	none
COc1ccc(S(=O)(=O)N=C2C(C)=CC(=O)C(S(=O)(=O)c3ccccc3)=C2C)cc1	none
O=C(C1CCCN(c2nccc3sccc23)C1)N1CCN(c2ccc(F)cc2)CC1 (stereo unspecified)	mHTT-CaM PPI inh 94.6
Cc1ccc(N2NC(=O)/C(=C\c3cccs3)C2=O)cc1Cl	none
CCSC1=C(C#N)C(Cc2ccccc2)C2=C(CCCC2=O)N1 (stereo unspecified)	none
CC(NC(=O)c1cn2ccccc2n1)c1cccnc1 (stereo unspecified)	none
Cc1nc(C)c2c(n1)N(CC1CCCCC1)C(=O)CC2	Pf apPOL inh 50.1
Cc1ccccc1/C=C1\NC(=O)N(Cc2ccccc2F)C1=O	none
COc1cc(NC2=CC(=O)CC(c3ccc(C)cc3)C2)cc(OC)c1 (stereo unspecified)	none
COc1ccc(-n2nc(C(=O)N3CCCC3)c3ccccc3c2=O)c(OC)c1	none
Cc1c(C(=O)O)sc2ncn(CC(=O)Nc3cccc(C(F)(F)F)c3)c(=O)c12	none
COc1ccccc1NC1=CC(=NS(=O)(=O)c2ccc(C)cc2)c2ccccc2C1=O	mHTT-CaM PPI inh 93
CC1CCN(S(=O)(=O)N2CCC(C(=O)NC3CCCCC3C)CC2)CC1 (stereo unspecified)	none
Cc1c(Cl)cccc1NS(=O)(=O)c1cc2c(s1)CCN(C(=O)C1CCC1)C2	mHTT-CaM PPI inh 51
Ic1ccc(-c2csc(Nc3ccc4c(c3)OCO4)n2)cc1	mHTT-CaM PPI inh 62
COc1ccc(S(=O)(=O)CCC(=O)Nc2cccc(-c3nc4ccccc4o3)c2)cc1	none
CCOc1ccc(-n2c(SCC(=O)NCC3CCCO3)nc3n[nH]c(C)c3c2=N)cc1 (stereo unspecified)	none
O=C(c1ccc(C#CC2(O)CCCCC2)cc1)N1CCN(c2ccc(F)cc2)CC1	mHTT-CaM PPI inh 52.4
CCOc1cccc2cc(-c3cc(=O)oc4cc(OC)ccc34)oc12	none
COc1cc(/C=C2/N=C(c3cc([N+](=O)[O-])ccc3Cl)OC2=O)cc(OC)c1OC	none
Cc1ccccc1CNC(=O)c1c(C)noc1-c1ccc2c(c1)OCO2	none
O=C(c1ccco1)N1CCN(Cc2c[nH]c3ccccc23)CC1	none
CC1CC(C)CN(C(=O)c2ccc3c(c2)NC(=O)C(N2CCOCC2)S3)C1 (stereo unspecified)	none
CC(NC(=O)c1ccco1)C(=O)O (stereo unspecified)	none
Cn1cc(S(=O)(=O)CC(=O)N2CCOCC2)c2ccccc21	none
Cc1ccc2nc(/C(C#N)=C/c3ccc(-c4ccc5c(c4)C(=O)NC5=O)o3)[nH]c2c1	mHTT-CaM PPI inh 68
Nc1ccc(C(=O)Nc2ccccc2)c(N)c1	mHTT-CaM PPI inh 95
CC(C)C1C(=O)N(Cc2cn(Cc3ccco3)nn2)CCS(=O)(=O)N1Cc1ccc(-c2ccc(Cl)c(Cl)c2)cc1 (stereo unspecified)	mHTT-CaM PPI inh 83
COCCNC(=O)C1CCN(Cc2cc3ccccc3n2Cc2ccccc2C)CC1	mHTT-CaM PPI inh 60
Oc1ccc(Br)cc1C=Nc1c(-c2ccco2)nc2ccccn12	mHTT-CaM PPI inh 62.0
Cn1c(C(=O)NC2CC2)cc2c1CCN(Cc1cccc(F)c1)C2	none
O=C1NN(c2ccc(Cl)c(Cl)c2)C(=O)/C1=C/c1ccc(-c2ccc3c(c2)C(=O)NC3=O)o1	none
CC(=O)N(c1ccccc1)C1(C(=O)NC2CCCC2)CCCCC1	none
O=C(O)C=CC(=O)c1ccc(C2CCCCC2)cc1	none (no result: mHTT-CaM PPI inh)
CCc1cc(C2CCCN2C(=O)Nc2ccc(C)cc2)on1 (stereo unspecified)	none
CC(=O)N1CCCC(c2ccnc(Nc3cccc(F)c3)n2)C1 (stereo unspecified)	none
Cc1ccc(C(=O)N2CC(=O)Nc3ccc(F)cc3C2c2ccc(F)cc2)cc1C (stereo unspecified)	none
O=C(NC1CC2CC1CN2S(=O)(=O)c1ccc2c(c1)CCC2)c1ccccc1 (stereo unspecified)	none
CCSc1ccccc1C(=O)Nc1nnc(-c2ccsc2)o1	mHTT-CaM PPI inh 84.2
CCC(C)NCCOc1ccccc1F (stereo unspecified)	none
Cc1cc(/C=C2\C(=O)NC(=O)N(c3ccccc3)C2=O)c(C)n1-c1cccc([N+](=O)[O-])c1	mHTT-CaM PPI inh 59.0
NS(=O)(=O)c1ccc(NC(=O)C2(c3cc(-c4ccco4)on3)CC2)cc1	none
COc1ccccc1NC1=C(Cl)C(=O)c2ccccc2C1=O	none (no result: mHTT-CaM PPI inh)

Bioassay records: PubChem, University of Kansas High Throughput Screening Laboratory
